{"source": "PubChem BioAssay (NCI)", "note": "The panel holds about 83,000 compounds, 20% with a hit somewhere; the sample as a whole holds those more often.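 Plates (96-well) were seeded with cells, treated with compound at one concentration, and incubated for 48 hours before percent growth was determined.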 Activity calls are given as the source filed them.", "data": [{"system": "HOP-62 NSCLC", "test": "NCI-60 one-dose screen, 48 h (100 = growth as untreated, 0 = no growth, -100 = all killed)", "conditions": "10 µM unless noted", "method": "Growth inhibition of the HOP-62 human Non-Small Cell Lung tumor cell line is measured as a screen for anti-cancer activity. Cells are grown in 96 well plates and exposed to the test compound for 48 hours. Compounds are tested at a single concentration, which is 10^-5 M for most compounds. The reported endpoint is percent growth (GI% or GIPRCNT), where numbers from 0 - 100% represent growth inhibition, and numbers from -100% - 0 represent cell death. For example, a value of 40 represents 60% growth inhibition. A value of 0 means no net growth occurred over the course of the experiment. A value of -40 indicates 40% of cells at the beginning of the experiment died by the end of the experiment. A value of -100 means all cells are dead at the end of the experiment.\nNCI-60 Human Tumor Cell Lines Screen was performed using the standard one-dose NCI protocol, which is described in more detail at https://dtp.cancer.gov/discovery_development/nci-60/default.htm.\nCompounds with GIPRCNT values below 10 were considered active. Activity score was based on GIPRCNT using the following formula: […]\nScore is 0 for GIPRCNT values of 100 or above, 50 for GIPRCNT values of 0, and 100 for GIPRCNT values of -100.", "values": [{"smiles": "O=C(c1ccc(Cl)cc1)N1CCN(c2ccnc3cc(Cl)ccc23)CC1", "growth": "102% (inactive)"}, {"smiles": "S=C1CCSC(=S)N1CCCN1C(=S)CCSC1=S", "growth": "90.5% (inactive)"}, {"smiles": "c1ccc(CNc2c3ccccc3nc3ccccc23)cc1", "growth": "46% (inactive)"}, {"smiles": "CN(C)CCCn1c2c(c3ncccc3c1=O)C(=O)c1ccccc1-2", "growth": "51.9% (inactive)"}, {"smiles": "O=C(NNC(=O)c1ccc(-n2cc(-c3ccccc3)nn2)cc1)Nc1ccccc1", "growth": "94.8% (inactive)"}, {"smiles": "Cc1nc(-c2ccccc2)cc2c(O)c(C(=O)NN)[nH]c(=O)c12", "growth": "107% (inactive)"}, {"smiles": "N#Cc1cnc(NCCc2ccncc2)nc1-n1cnc2ccccc21", "growth": "77.3% (inactive)"}, {"smiles": "C#CCOc1cccc(Nc2ncnc3ccc(NC(=O)CCl)cc23)c1", "growth": "-35.4% (active)"}, {"smiles": "CCOC(=O)C1=NN(c2ccccc2)C(=O)/C1=C\\N1C(=O)CC(=O)NC1=S", "growth": "90.1% (inactive)"}, {"smiles": "CCn1cc(C(=O)N/N=C/c2cccs2)c(=O)c2cc(F)c(N3CCNC(C)C3)c(F)c21", "note": "(stereo not given)", "growth": "72.4% (inactive)"}, {"smiles": "CCN1CCN(c2cc(C(=O)Nc3nc(-c4cc(OC)c(OC)c(OC)c4)cs3)cc(C(F)(F)F)c2)CC1", "growth": "82.7% (inactive)"}, {"smiles": "c1cc2[nH]ncc2cc1-c1nc2ccc3[nH]ncc3c2c2c1CCCC2", "growth": "22.7% (inactive)"}, {"smiles": "O=C(NCc1ccccc1)Nc1ccccc1CNc1nc(Nc2ccc(OCCN3CCCC3)cc2)ncc1Cl", "growth": "86.2% (inactive)"}, {"smiles": "N#C/C(=C/c1ccc([N+](=O)[O-])cc1)n1nnc2cc(F)c(F)cc21", "growth": "96.6% (inactive)"}, {"smiles": "C#CCOc1ccc2ncnc(Nc3cccc(NC(=O)C=C)c3)c2c1", "growth": "63.6% (inactive)"}, {"smiles": "CCCCCCCCCCCCCCCCCCOc1ccccc1CC(=O)NCC[N+]1(C)CCCC1", "growth": "54% (inactive)"}, {"smiles": "O=[N+]([O-])c1ccc(N/N=C(/C(=N/Nc2ccc([N+](=O)[O-])cc2)c2ccccc2)c2ccccc2)cc1", "growth": "76.6% (inactive)"}, {"smiles": "COC(=O)c1c2c(c(C)[n+]([O-])c1C)C(=O)C=C(NCc1ccc(OC)cc1)C2=O", "growth": "3.79% (active)"}, {"smiles": "O=C(N/N=C/c1ccc(F)cc1)c1ccc(C(F)(F)F)nc1Nc1cccc(C(F)(F)F)c1", "growth": "-14.1% (active)"}, {"smiles": "CCOC(=O)Cn1c(O)c(N=Nc2ccc(S(N)(=O)=O)cc2)c2cc(Br)ccc21", "growth": "65% (inactive)"}, {"smiles": "N#Cc1c(NC(=O)c2ccccc2)sc2c1CCC(=O)C2", "growth": "40.7% (inactive)"}, {"smiles": "C[C@H](NC(=O)[C@@H](C)N)[C@H](Oc1ccc2c(cnn2-c2ccc(F)cc2)c1)c1ccc2c(c1)OCCO2", "growth": "50.6% (inactive)"}, {"smiles": "Cc1cc(Cl)ccc1NC(=O)c1cc2ccccc2cc1O", "growth": "33.9% (inactive)"}, {"smiles": "CCCCN1C(=O)/C(=c2\\sc3n(c2=O)C2C(NN=3)N(CC)C(=O)N2CC)c2ccccc21", "note": "(stereo not given)", "growth": "18% (inactive)"}, {"smiles": "Oc1c(Cl)cc(Cl)cc1/C=N/Nc1nnc(N/N=C/c2cc(Cl)cc(Cl)c2O)c2ccccc12", "growth": "20.6% (inactive)"}, {"smiles": "C=C1C(=O)O[C@H]2[C@H]1CC/C(COC(=O)NCc1ccc(Cn3c(=O)sn(CCI)c3=O)cc1)=C\\CC[C@@]1(C)O[C@@H]21", "growth": "114% (inactive)"}, {"smiles": "CC1(c2ccccc2O)NN=C(/N=C/c2cccc([N+](=O)[O-])c2)N1C(Cc1c[nH]c2ccccc12)C(=O)O", "note": "(stereo not given)", "growth": "65.8% (inactive)"}, {"smiles": "O=S(=O)(Nc1ccccc1)c1ccc(C2CC3(Cl)C(Cl)=C(Cl)C2(Cl)C3(Cl)Cl)cc1", "note": "(stereo not given)", "growth": "51.4% (inactive)"}, {"smiles": "CN1CCN(Cc2ccc3c(NNC(=O)c4ccccc4)nc4cc(F)ccc4n23)CC1", "growth": "24.1% (inactive)"}, {"smiles": "C#Cc1ccc(NC(=O)c2ccc(/C=C/C(=O)c3nccn3C)cc2)cc1", "growth": "-47% (active)"}, {"smiles": "O=S(=O)(NCCCNc1nccc(-c2c(-c3ccc(F)c(O)c3)nc3occn23)n1)c1ccccc1", "growth": "102% (inactive)"}, {"smiles": "CCOC(=O)c1c(NC(=O)c2ccc(C(C)C)cc2)sc2c(CN(C)C)c(O)ccc12", "growth": "89.9% (inactive)"}, {"smiles": "COc1ccc(NC(=O)c2sc3nc(C)c(C(=O)/C=C/c4cccc(OC)c4)cc3c2N)cc1", "growth": "61.8% (inactive)"}, {"smiles": "CCS/C(Nc1ccccc1)=C(\\C#N)C(=O)N/N=C/c1ccc(Cl)cc1Cl", "growth": "36.7% (inactive)"}, {"smiles": "Cc1ccc(/C=N/Nc2nc(Nc3ccccc3)nc(-n3nc(C)cc3C)n2)cc1", "growth": "73.3% (inactive)"}, {"smiles": "O=C1CNC(c2ccccc2)C(c2ccccc2)N1", "note": "(stereo not given)", "growth": "121% (inactive)"}, {"smiles": "O=C(NCCCCNC(=O)OCc1ccc2c(Cl)cc(Cl)c(O)c2n1)OCc1ccc2c(Cl)cc(Cl)c(O)c2n1", "growth": "9.48% (active)"}, {"smiles": "C=C(C)[C@@H]1CC[C@]2(C(=O)O)CC[C@]3(C)[C@H](CC[C@@H]4[C@@]5(C)C[C@@H](Cc6cn(CCO[C@@H]7O[C@H](COC(C)=O)[C@H](OC(C)=O)[C@H](OC(C)=O)[C@H]7OC(C)=O)nn6)[C@H](O)C(C)(C)[C@@H]5CC[C@]43C)[C@@H]12", "growth": "80.7% (inactive)"}, {"smiles": "C=CCc1c2c(c(OC)c3ccoc13)C(=O)/C(=C/c1ccccc1OC)O2", "growth": "80% (inactive)"}, {"smiles": "O=C(COc1ccc(-c2nc3ccccc3[nH]2)cc1)N=Nc1c(O)[nH]c2ccc(Cl)cc12", "growth": "99.9% (inactive)"}]}]}
